S1P2 blocker: S1P2 (human) receptor antagonism; O95136; inhibition, % at 5 µM; cell-based S1P2 antagonist assay, inhibition at 5 uM; 97,000 compounds, 0.21% hits; in the data active = inhibition above about 45%;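 note: CRE beta-lactamase reporter cells expressing human S1P2 stimulated with S1P; 0% = agonist at EC80 alone and 100% = agonist plus reference antagonist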
Target sequence (O95136 whole entry, looked up): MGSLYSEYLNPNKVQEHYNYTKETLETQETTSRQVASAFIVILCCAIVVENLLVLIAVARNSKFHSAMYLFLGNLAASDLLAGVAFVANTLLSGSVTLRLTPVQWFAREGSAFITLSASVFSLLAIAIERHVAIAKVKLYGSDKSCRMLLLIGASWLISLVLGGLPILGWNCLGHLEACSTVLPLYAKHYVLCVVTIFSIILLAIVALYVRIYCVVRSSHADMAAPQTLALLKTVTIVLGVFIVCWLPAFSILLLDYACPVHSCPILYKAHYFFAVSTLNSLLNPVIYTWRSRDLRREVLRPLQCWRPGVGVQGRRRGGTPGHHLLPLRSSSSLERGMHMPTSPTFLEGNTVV
GALR2 agonist: activates the human galanin receptor 2; 140,000 compounds, 0.48% hits; GALR2-expressing cells, agonist activation read-out; activation, % (no concentration beside the values); AID 803; in the data active = activation above about 5%, passing the limit was not always enough;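 note: 0% = vehicle buffer wells and 100% = reference agonist at full effect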
GALR2 blocker: GALR2 (human) receptor antagonism | GALR2-expressing cells, antagonist mode | AID 828 | O43603 | inhibition, % at 4 µM | 140,000 compounds, 0.39% hits;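 note: cells stimulated with galanin 1-16 at roughly its EC80; 0% = agonist challenge control and 100% = basal control without agonist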
MRP resist rev: compounds reversing MRP-mediated drug resistance | H69AR cells + 2 uM doxorubicin, CellTiter-Glo, 72 h | differential viability (reversal), % at 10 µM | 85,000 compounds, 0.04% hits;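 active = viability drop by adding the cancer drug above about 55%, with treated viability meeting a 40% cutoff, limit read from the data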;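 note: viability without doxorubicin minus viability with 2 µM doxorubicin for each compound; larger differential means the compound sensitizes cells more to doxorubicin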
S1P2 agonist: activates the human S1P2 receptor; O95136; S1P2-expressing cell line, agonist reporter read-out; activation, % at 4.5 µM; 97,000 compounds, 0.46% hits; AID 729; in the data active = activation above about 16%;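 note: 0% = vehicle low control and 100% = maximal reference agonist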
MRP1 act: activates MRP-1. H69AR cells + doxorubicin, viability rescue, CellTiter-Glo. viability increase, % at 10 µM. 140,000 compounds, 0.61% hits. AID 799;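 active = viability gain under doxorubicin at or above a set limit, the compound median plus 3 SD, cut at about 4.7% in these data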;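 note: MRP-1 overexpressing cells given doxorubicin 25 µM after compound pretreatment; 18-22 h compound pretreatment then 72 h with doxorubicin before readout; 0% = doxorubicin-only wells and 100% = vehicle-treated cells without doxorubicin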
GALR2 agon conf: confirmation of human galanin receptor 2 (GALR2) agonists; 460 compounds, 10% hits; activation, % at 5.6 µM; GALR2-expressing cells, agonist activation; AID 864; shares compounds with GALR2 agonist; in the data active = activation above about 8.4%;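 note: 0% = buffer-only vehicle wells and 100% = full reference agonist response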
BLA act counter: beta-lactamase activation, GALR2 counterscreen; shares compounds with GALR2 agonist; CHO NFAT-bla reporter, beta-lactamase FRET activation; activation, % at 5.6 µM; 460 compounds, 10% hits; AID 865;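 active = activation above the screen-wide mean activation plus 3 SD, cut at about 8% in these data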;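 note: 0% = DMSO with PBS wells and 100% = thapsigargin positive control wells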
GALR2 ant conf: confirmation of human galanin receptor 2 (GALR2) antagonists. GALR2-expressing cells, antagonist mode, inhibition. shares compounds with GALR2 blocker. AID 866. inhibition, % at 4 µM. 480 compounds, 60% hits;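 note: cells stimulated with galanin at about its EC80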
BLA inh counter: beta-lactamase inhibition, GALR2 counterscreen; shares compounds with GALR2 blocker; CHO NFAT-BLA reporter, beta-lactamase FRET, thapsigargin-stimulated; inhibition, % at 4.2 µM; 480 compounds, 36% hits; AID 867;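 active = inhibition above the mean inhibition across tested compounds plus 3 SD, cut at about 27% in these data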;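 note: 0% = 500 nM thapsigargin stimulated wells and 100% = unstimulated BSA only wells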
Numbers without * were called inactive; nt = no result given. Rows were chosen to be rich in hits. Some 1.7% of all compounds tested hit in one or more screens of this group. Cut-off read from the data, not from the text of the source, unless noted: active = inhibition above about 27%; inactive = the rest.

SMILES	S1P2 blocker	GALR2 agonist	GALR2 blocker	MRP resist rev	S1P2 agonist	MRP1 act	GALR2 ant conf	BLA inh counter	others
Brc1ccc(-c2nc(N/N=C/c3cccnc3)c3ccccc3n2)cc1	7	76*	4	-4	-7	-1	nt	nt	GALR2 agon conf=0;BLA act counter=-1
O=C(Cn1c(=O)oc2cc(S(=O)(=O)N3CCCC3)ccc21)NC1CCCc2ccccc21 (configuration not stated)	nt	16*	5	5	nt	-1	nt	nt	GALR2 agon conf=2;BLA act counter=-2
COc1cc(/C=C(\C#N)c2ccccn2)ccc1OCc1ccc(Cl)cc1	nt	1	9	nt	nt	1	nt	nt
Cc1onc(-c2ccccc2Cl)c1C(=O)Nc1ccccc1N1CCOCC1	4	1	-5	-2	-1	-1	nt	nt
COc1ccc(Cc2nc(C(=O)NCc3ccccc3OC)cs2)cc1	1	-1	3	nt	-4	1	nt	nt
COP(=O)(OC)c1nc(-c2ccccc2)oc1N1CCOCC1	nt	0	-5	nt	nt	-3	nt	nt
Cc1ccc(NC(=O)COc2ccc(CCO)cc2-n2nc3ccccc3n2)cc1C	nt	5	-7	nt	nt	-4	nt	nt
COc1ccc(NC2=Nc3cccc4cccc2c34)cc1	nt	0	27*	nt	nt	-3	16	6
COc1ccc(NC(=O)/C(Cl)=C(/Cl)S(=O)Cc2ccccc2)cn1 (configuration not stated)	101*	-3	105*	0	-7	-3	102*	106*
N#C/C(=C\c1ccc(Sc2ccc(Cl)cc2)o1)c1nc2ccccc2[nH]1	nt	0	32*	nt	nt	-2	35*	29*
CCOC(=O)c1sc(=S)n(C)c1NC(=O)c1ccccc1Cl	nt	0	2	nt	nt	-2	nt	nt
C=CCOC(=O)C1=C(C)NC(SCC(N)=O)=C(C#N)C1c1cccs1 (configuration not stated)	nt	-1	-3	nt	nt	-2	nt	nt
Cc1ccc(/C=N/Nc2ccnc3cc(Cl)ccc23)c(C)c1	nt	14*	32*	nt	nt	-6	42*	42*	GALR2 agon conf=19*;BLA act counter=10*
CCN(CC)CCN(Cc1cc2cc(C)ccc2[nH]c1=O)C(=S)NCc1ccco1	nt	-1	-9	nt	nt	-4	nt	nt
O=C(CN1C(=O)NC2(CCCCC2)C1=O)Nc1ccccc1Cl	nt	-1	10	11	nt	-3	nt	nt
CCC(C)NC(=S)N(CCc1ccccc1)Cc1cc2cc(OC)c(OC)cc2[nH]c1=O (configuration not stated)	nt	0	-4	nt	nt	-4	nt	nt
O=C(Nc1ncc(Cc2ccc(SC(F)F)cc2)s1)c1ccc(OC(F)F)cc1	nt	3	33*	nt	nt	-3	8	27*
Cc1cc(N2CCN(c3ccccc3)CC2)n2nnnc2n1	nt	0	2	17	nt	0	nt	nt
CCc1nnc(NC(=O)CCC(=O)N2CCN(Cc3ccccc3)CC2)s1	14	-2	-1	9	-2	-1	nt	nt
Cc1ccc(NC(=O)c2snc3ccc(Cl)cc23)cc1C	nt	-2	0	nt	nt	3	nt	nt
COc1ccccc1NC(=O)c1[nH]c(C)c(C(C)=O)c1C	7	-2	28*	5	-5	-1	33*	10
Cc1ccc2c(CSc3nc4nc(C)cc(C)n4n3)cc(=O)oc2c1	-34	3	-11	6	14	-2	nt	nt
CCN(CC)c1nc(-c2ccc(Cl)cc2)cc(C(F)(F)F)c1C#N	-5	0	11	nt	-2	-3	nt	nt
Cc1ccc(OC(=O)c2cccc(S(=O)(=O)N3CCCC3)c2)c(-n2nc3ccccc3n2)c1	nt	0	2	nt	nt	-1	nt	nt
CN(C)c1ccc(/C=C/c2nc3ccccc3s2)cc1	58*	20*	45*	nt	1	-3	32*	41*	GALR2 agon conf=6;BLA act counter=9.6*
SMILES	S1P2 blocker	GALR2 agonist	GALR2 blocker	MRP resist rev	S1P2 agonist	MRP1 act	GALR2 ant conf	BLA inh counter	others
CC(=O)Oc1ccc2cc(-c3nc4ccccc4n3C)c(=O)oc2c1	15	23*	37*	nt	38*	0	23	30*
COC(=O)c1ccc(COC(=O)c2[nH]c(C)c(C(C)=O)c2C)o1	29	0	27*	2	-2	-3	30*	2
O=c1oc2cc(O)ccc2cc1-c1nc2c(s1)CCc1ccccc1-2	nt	14*	37*	nt	nt	-2	66*	70*	GALR2 agon conf=4;BLA act counter=1
CCN(CC)c1ccc(/C=N/Nc2nc3ccccc3[nH]2)c(O)c1	3	0	43*	nt	1	-5	45*	15
O=C(OCn1ncc(Br)c(Br)c1=O)c1c(F)cccc1F	69*	-5	96*	0	-7	-3	94*	98*
Cc1nn2cc(-c3ccc(-c4ccccc4)cc3)nc2s1	8	-2	-30	2	-8	2	nt	nt
CCOC(=O)c1sc(NC(=O)Nc2ccccc2Cl)cc1C	nt	13*	9	nt	nt	-2	nt	nt	GALR2 agon conf=0;BLA act counter=-2
COc1ccc(Cn2c(SCc3ccccc3C)nc3cc(OC)c(OC)cc3c2=N)cc1	6	9.1*	-8	nt	-6	-7	nt	nt	GALR2 agon conf=8.8*;BLA act counter=6
CCOC(=O)C1=C(CSc2nc(-c3ccccc3)ccc2C#N)OC(N)=C(C#N)C1c1ccccc1 (configuration not stated)	-4	-1	17	-21	-5	-2	nt	nt
CCOC(=O)C1=C(C)NC2=C(C(=O)CCC2)C1c1cc(OC)ccc1OC (configuration not stated)	10	0	-2	23	-2	-1	nt	nt
Cc1ccc2nc(-c3ccccc3Cl)cc(C(=O)Nc3cc(C)on3)c2c1	3	17*	-5	8	-1	2	nt	nt	GALR2 agon conf=0;BLA act counter=0
CCOc1cc(/C=N\NC(=O)Cn2nc([N+](=O)[O-])cc2C)ccc1OCc1cccc2ccccc12	-23	35*	-12	0	-4	-1	nt	nt	GALR2 agon conf=-1;BLA act counter=-3
Oc1sc(C=Nc2ccccc2)c2ccccc12	32	-2	39*	nt	-6	-2	30*	28*
Brc1ccc(CSc2nnc(-c3ccccn3)n2Cc2ccco2)cc1	-4	-1	5	-42	-4	-2	nt	nt
Nc1nn(-c2ccccc2)c(N)c1N=Nc1ccccc1	nt	-1	28*	nt	nt	-2	16	9
O=C(/C(=C/c1ccc(Cl)cc1)c1nc2ccccc2[nH]1)c1cccs1	40	-3	26	nt	-12	-2	nt	nt
O=C1NC2(CCCCC2)C(=O)N1CCS(=O)(=O)Oc1ccccc1	-13	10	-14	9	-2	1	nt	nt	GALR2 agon conf=-1;BLA act counter=-3
CC(=O)c1c(C)[nH]c(C(=O)OCc2ccccc2)c1C	nt	-1	4	nt	nt	-2	nt	nt
Cc1nc2ccccn2c1C(=O)NNS(=O)(=O)c1ccc(C(C)(C)C)cc1	nt	-2	30*	nt	nt	-1	20	10
